YjeE inh – qHTS Assay for Inhibitors of YjeE. tRNA threonylcarbamoyladenosine biosynthesis protein TsaE (Escherichia coli (strain …. purified YjeE enzyme, qHTS inhibition assay. Potency, µM. 0.05% of 71,000 active. AID 605, 2007
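Fluorescence polarization of a BODIPY Texas Red–ADP probe (2 uM) bound to purified YjeE (10 uM) was read after 15 min room-temperature incubation with compounds. Loss of polarization marks inhibitors; ADP serves as titrated control.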
Pol III holo inh – qHTS Assay for Inhibitors of DNA Polymerase III Holoenzyme System | reconstituted DNA polymerase III holoenzyme replication, biochemical | 0.25% of 71,000 active | Potency, µM (series often up to 57.1 µM), without a hit: at the top dose activity change, negative = inhibition; note: potency is the fitted concentration of half-maximal effect; % is set by controls: 0 for no effect and ±100 for the full control effect
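Reconstituted *E. coli* holoenzyme (0.35 nM Pol III, 1 nM beta, 154 nM SSB, 2 nM primase) was preincubated with compound for 15 min at RT. Synthesis on 1.4 nM ssM13Gori ran 35 min, then was stopped with PicoGreen/EDTA and read as dsDNA fluorescence.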
BRCT PPI green – qHTS Assay for Inhibitors of BRCT-Phosphoprotein Interaction (Green Fluorophore) | Breast cancer type 1 susceptibility protein (Homo sapiens), P38398 | BRCA1 BRCT-phosphopeptide binding, green fluorescence polarization | Potency, µM (series often up to 76.9 µM), without a hit: top-dose activity change, negative = inhibition, most hits filed as inhibitors | 0.05% of 75,000 active | AID 875, 2007;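 note: potency is the fitted concentration of half-maximal effect; plate controls were peptide without protein for full effect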
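Compounds were incubated for 12 min at room temperature with a complex of 100 nM fluorescein-tagged pBACH1 decapeptide and 250 nM His-tagged BRCT protein. Buffer was phosphate pH 7.3 with EDTA, DTT and Tween 20. Disruption of binding lowers the polarization signal.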
BRCT inh red – qHTS Assay for Inhibitors of BRCT-Phosphoprotein Interaction (Red Fluorophore). BRCT-phosphopeptide binding, red fluorescence polarization. Breast cancer type 1 susceptibility protein (Homo sapiens), P38398. 0.03% of 75,000 active. Potency, µM (top dose mostly 76.9 µM), for inactives: at the highest dose activity change, negative = inhibition, usual class: inhibitors; note: % is set by controls: 0 for no effect and ±100 for the full control effect
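Fluorescence polarization: 100 nM His-tagged BRCA1 BRCT with 100 nM TAMRA-labelled phospho-BACH1 decapeptide, phosphate buffer pH 7.3 with 150 mM NaCl, DTT, 0.01% Tween 20; 12 min RT. Binding inhibition seen as FP decrease.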
15-hLO inh – qHTS Assay for Inhibitors of 15-hLO (15-human lipoxygenase); purified 15hLO-1, xylenol orange hydroperoxide absorbance; Potency, µM (doses to about 57.1 µM), without a hit: at the top dose activity change, negative = inhibition, hits mostly inhibitors; 1.4% of 74,000 active; note: potency is the fitted concentration of half-maximal effect; % is set by controls: 0 for no effect and ±100 for the full control effect; nearly all actives have a fitted effect of over 55% in size
Target sequence (P16050 whole entry, looked up): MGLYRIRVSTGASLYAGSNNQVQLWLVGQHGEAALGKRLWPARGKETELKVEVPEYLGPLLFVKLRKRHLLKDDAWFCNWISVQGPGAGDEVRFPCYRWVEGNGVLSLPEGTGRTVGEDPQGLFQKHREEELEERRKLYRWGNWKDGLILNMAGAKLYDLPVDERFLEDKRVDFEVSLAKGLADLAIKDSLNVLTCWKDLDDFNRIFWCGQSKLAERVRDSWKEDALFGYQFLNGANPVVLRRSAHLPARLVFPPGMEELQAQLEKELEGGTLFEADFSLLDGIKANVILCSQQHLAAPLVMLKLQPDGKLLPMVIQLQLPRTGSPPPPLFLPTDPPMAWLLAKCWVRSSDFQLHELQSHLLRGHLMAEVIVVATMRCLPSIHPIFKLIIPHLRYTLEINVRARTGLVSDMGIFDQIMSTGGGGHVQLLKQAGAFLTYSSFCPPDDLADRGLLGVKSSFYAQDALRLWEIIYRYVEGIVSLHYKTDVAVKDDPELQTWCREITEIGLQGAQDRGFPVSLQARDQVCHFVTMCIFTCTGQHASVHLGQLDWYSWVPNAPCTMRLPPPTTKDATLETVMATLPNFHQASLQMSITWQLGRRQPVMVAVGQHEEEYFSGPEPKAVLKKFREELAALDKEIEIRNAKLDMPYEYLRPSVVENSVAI
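Hydroperoxide formed from arachidonic acid (50 uM) by purified human 15hLO-1 (40 nM) oxidizes ferrous iron, and the ferric-xylenol orange complex is read at 573 versus 405 nm. Compounds were preincubated 15 min; reaction ran 6 min at room temperature.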
Tau fil binding – qHTS Assay for Tau Filament Binding. Microtubule-associated protein tau (Homo sapiens), P10636. recombinant tau filaments, thioflavin S fluorescence, 15 h; filaments grown with octadecylsulfate alongside compound. Potency, µM (series often up to 57.1 µM), for the others: at the highest dose activity change, negative = inhibition. 2% of 71,000 active;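 note: potency is the fitted concentration of half-maximal effect; % is set by controls: 0 for no effect and ±100 for the full control effect; actives lower thioflavin S fluorescence by blocking filaments or displacing dye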
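Tau 2 uM in ThS buffer dispensed; compound added; 60 uM ODS added (finals 1 uM tau, 30 uM ODS); 15 h 37 C; fluor ex450/em510.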
Numbers without * were called inactive; i = inactive; ? = inconclusive; / = no result shown; [ ] = another dose, or the depositor's remark. Shown are actives, neighbours in structure and some others; about 3.3% of the full set was active somewhere. Calls come from the whole dose curve; as a rule, active = well fitted curve in the direction sought with a large enough effect; inconclusive = small, poorly fitted or top-dose-only effect, or another doubt; inactive = no such curve, though single readings can be large; an effect the other way counts as inactive or inconclusive.

SMILES	YjeE inh	Pol III holo inh	BRCT PPI green	BRCT inh red	15-hLO inh	Tau fil binding
COc1ccc(Nc2nc(-c3sc(N)nc3C)cs2)cc1	i	-6%	2%	0%	-16%	13µM*
O=C1/C(=C/c2ccccc2)[C@@H](NC2CCCCC2)c2ccccc21	i	-12%[11.4 µM]	-1%[15.4 µM]	-2%[15.4 µM]	-18%[11.4 µM]	-3%[11.4 µM]
O=C(c1cc2c(s1)CCCC2)N1CCN(Cc2ccc3c(c2)OCO3)CC1	i	6%	-2%	0%	-22%	-3%
O=C(c1ccco1)N1CCN(C(=O)c2cc(-c3ccccn3)nc3ccc(Cl)cc23)CC1	i	-4%	0%	0%	?	10µM*
CC(=O)c1ccc2c(c1)N(CCCN(C)C)c1ccccc1S2	i	-3%[25.6 µM]	-1%[34.4 µM]	-1%[34.4 µM]	5%[25.6 µM]	3.2µM*
O=C(OC1CCCCC1)c1ccc2c(c1)C1C=CCC1C(C(=O)O)N2 (stereo unspecified)	i	20µM*	?	?	25µM*	0.63µM*
COc1cc2c(cc1OC)-c1cc3nc4ccccc4nc3n1C(C)(C)C2	i	9%	-11%	-2%	13µM*	164%
C=C(C)C(=O)OC	i	-1%	0%	0%	-5%	10%
N[C@@H](Cc1c[nH]c2ccc([N+](=O)[O-])cc12)C(=O)O	i	3%[11.4 µM]	0%[15.4 µM]	1%[15.4 µM]	1%[11.4 µM]	1%[11.4 µM]
c1ccc2nc3[nH]cnc3nc2c1	i	-2%	-2%	-1%	5%	8%
O=C(c1cccnc1)N1CCCc2ccccc21	i	4%[11.4 µM]	-1%	-2%	-5%[11.4 µM]	-6%[11.4 µM]
Cc1cc(N)c2cc(NC(=O)Nc3ccc4nc(C)cc(N)c4c3)ccc2n1	i	4µM*	9%[15.4 µM]	0%[15.4 µM]	127%[11.4 µM]	247%[11.4 µM]
CCOC(=O)c1c(C)oc2c1c(C=NC1CCS(=O)(=O)C1)c(O)c1ccccc12 (stereo unspecified)	i	-4%	1%	0%	-2%	28%
[O-][N+]1=c2ccc(Nc3ccccc3)cc2=NC12CCCCC2	i	-10%	-5%	0%	3.2µM*	13µM*
C#CCCCO/N=C1/C[C@@H](O)[C@@H](O)[C@@H]2[C@H]3C(=O)N(c4ccc(F)cc4F)C(=O)[C@@H]3CC[C@@H]12	/	/	-1%[15.4 µM]	0%[15.4 µM]	-1%[11.4 µM]	/
CCOC(=O)c1c(C)oc2c1c(C(c1ccncc1)N1CCOCC1)c(O)c1ccccc12 (stereo unspecified)	i	-3%	-1%	-1%	?	13µM*
C=Cc1ccc([C@H]2N[C@@H](C(=O)O)CC[C@@H]2C)cc1	/	/	2%[15.4 µM]	3%[15.4 µM]	4%[11.4 µM]	/
c1ccc2c(c1)nnn2Cc1nnc2sc(-c3ccc4c(c3)OCCO4)nn12	i	12%	-1%	-1%	13µM*	6%
COc1ccc(-n2cnnc2SCc2ncc(-c3ccccc3)o2)cc1	i	5µM*	3%	-3%	10%	0%
C=CC(C)(C)c1[nH]c2ccccc2c1C1=C(O)C(=O)C(c2c[nH]c3c(CC=C(C)C)cccc23)=C(O)C1=O	100µM*	1.3µM*	-6%	-6%	?	32µM*
COCCN=C1OC(=O)N2C(=O)C3=C4C(C[C@H]5C(=O)N(CC(=O)OC)C(=O)[C@H]5[C@H]4[C@@]12Cc1ccccc1)[C@H]1C(=O)N(CC(=O)OC)C(=O)[C@H]1[C@H]3C (stereo partly specified)	/	/	-3%	0%	/	/
COc1ccc(CNc2nc(-c3c(C)noc3C)nc3ccccc23)c(OC)c1	i	-4%	0%	-2%	-30%	85%
N.N.O=C(O)C1(C(=O)O)CCC1.[Pt]	i	7.9µM*	-2%[3.08 µM]	1%	0.63µM*	1%
Cc1cccc(-n2nnc(C(=O)N3CCc4ccccc4C3)c2N)c1	i	-18%	-1%	-1%	25µM*	63%
CN(C)CCCN1c2ccccc2Sc2ccccc21	i	-2%[25.6 µM]	-2%[3.08 µM]	1%	-7%	10µM*
SMILES	YjeE inh	Pol III holo inh	BRCT PPI green	BRCT inh red	15-hLO inh	Tau fil binding
Cc1ccc(Cn2c(=S)[nH]c3ccc(N4CCOCC4)cc3c2=O)o1	i	?	-9%	-7%	16µM*	14%
CCN1C(=O)[C@H]2[C@H]3[C@H](O)[C@H](O)C/C(=N/NC(=O)OCc4ccccc4)[C@H]3CC[C@@H]2C1=O	/	/	-4%[15.4 µM]	0%[15.4 µM]	6%[11.4 µM]	/
CC12C=C(/C=C/C=C/c3ccccc3)C(C)(C1)C(/C=C/c1ccccc1)CC2=O (stereo unspecified)	/	/	0%[15.4 µM]	0%[15.4 µM]	-23%[11.4 µM]	/
CN1/C(=C\C(=O)CN2C(=O)NC3(CCCCCC3)C2=O)C(C)(C)c2ccccc21	i	-12%	1%	0%	-10%	-20%
Cc1[nH]n(-c2ccc(S(=O)(=O)O)cc2)c(=O)c1N=Nc1ccccc1	i	-5%[11.4 µM]	0%[15.4 µM]	0%[15.4 µM]	21%[11.4 µM]	-2%[11.4 µM]
CCCCC(CC)COC(=O)COc1ccc(Cl)cc1Cl (stereo unspecified)	i	-10%	1%	0%	-5%	5%
CC(=O)c1cccc(NC(=O)Nc2cccs2)c1	/	/	2%	-1%	?	/
